ERa SRC1 pot – enhances coactivator binding to human estrogen receptor alpha | coactivator binding (% of control), % at 25.6 µM | hit rate 1.3% among 86,000 | P03372 | TR-FRET ERalpha-LBD/SRC-Cy5 coactivator binding, 2 h; 100 = basal binding, no effect | AID 639; in the data active = activity above about 200%;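 note: binding measured in presence of low estradiol as agonist stimulus; 0% = peptide alone without receptor and 100% = receptor with peptide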
Target sequence (P03372 whole entry, looked up, the tested form may be a part): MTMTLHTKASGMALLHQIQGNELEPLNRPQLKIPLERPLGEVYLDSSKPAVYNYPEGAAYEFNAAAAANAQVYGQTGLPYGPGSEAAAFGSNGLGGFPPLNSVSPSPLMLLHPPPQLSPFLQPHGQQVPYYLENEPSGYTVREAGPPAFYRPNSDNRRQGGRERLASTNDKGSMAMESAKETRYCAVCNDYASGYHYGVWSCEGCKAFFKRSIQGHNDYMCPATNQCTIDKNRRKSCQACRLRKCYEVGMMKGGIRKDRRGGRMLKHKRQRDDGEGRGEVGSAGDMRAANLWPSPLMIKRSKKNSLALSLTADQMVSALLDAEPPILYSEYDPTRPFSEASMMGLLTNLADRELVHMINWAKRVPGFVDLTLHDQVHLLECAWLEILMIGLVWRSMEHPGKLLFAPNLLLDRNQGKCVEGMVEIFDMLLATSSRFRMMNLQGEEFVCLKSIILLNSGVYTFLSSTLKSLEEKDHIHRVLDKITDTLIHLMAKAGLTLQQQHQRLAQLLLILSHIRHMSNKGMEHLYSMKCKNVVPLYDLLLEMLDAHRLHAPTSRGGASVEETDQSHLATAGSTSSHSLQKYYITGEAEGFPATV
Smad3 inh – inhibitors of human Smad3 transcription factor binding; inhibition, % at 25 µM; P84022; hit rate 0.29% among 88,000; TR-FRET Smad3/Dy647-FoxH1 peptide binding, europium anti-His; AID 630;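 active = compounds that reduce the energy-transfer binding signal between the protein and its labelled peptide by more than half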;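 note: 0% = Smad3 plus labelled peptide maximal FRET and 100% = peptide-only background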
MRP reversal – compounds reversing MRP-mediated drug resistance; H69AR cells + 2 uM doxorubicin, CellTiter-Glo, 72 h; differential viability (reversal), % at 10 µM; hit rate 0.04% among 85,000; AID 602;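 active = viability drop by adding the cancer drug above about 55%, with treated viability meeting a 40% cutoff, limit read from the data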;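 note: viability without doxorubicin minus viability with 2 µM doxorubicin for each compound; larger differential means the compound sensitizes cells more to doxorubicin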
ERa SRC1 inh – blocks coactivator binding to human estrogen receptor alpha | P03372 | TR-FRET ER-alpha LBD / SRC-1 peptide, estradiol-bound | hit rate 1.7% among 86,000 | inhibition, % at 25.6 µM; in the data active = inhibition above about 50%;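 note: 0% = receptor plus peptide control and 100% = peptide only without receptor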
MRP1 act – MRP-1 activation | H69AR cells + doxorubicin, viability rescue, CellTiter-Glo | viability increase, % at 10 µM | hit rate 0.61% among 140,000 | AID 799;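 active = viability gain under doxorubicin at or above a set limit, the compound median plus 3 SD, cut at about 4.7% in these data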;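 note: MRP-1 overexpressing cells given doxorubicin 25 µM after compound pretreatment; 18-22 h compound pretreatment then 72 h with doxorubicin before readout; 0% = doxorubicin-only wells and 100% = vehicle-treated cells without doxorubicin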
ERb SRC1 inh – blocks coactivator binding to human estrogen receptor beta. hit rate 1.3% among 86,000. Q92731. TR-FRET ER-beta LBD / SRC1-Cy5 peptide binding; receptor agonist-loaded with 1 µM estradiol. inhibition, % at 25.6 µM;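 active = compounds whose percent inhibition of the receptor-coactivator binding signal exceeds about 50% in the single-dose screen, limit read from the data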;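 note: 0% = receptor plus peptide wells without compound and 100% = peptide-only wells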
* hit, by the source's call; nt = no result shown; [ ] = another dose, or the depositor's remark. Most compounds without a hit are left out; they make up all but 2.9% or so of the library.

SMILES | ERa SRC1 pot | Smad3 inh | MRP reversal | ERa SRC1 inh | MRP1 act | ERb SRC1 inh
Cc1ccc(-n2nc(C)c3c(-c4cccs4)c(C#N)c(N)nc32)cc1 | 210.2*[fluorescence artefact?] | 6.3 | -12.0 | 9.7 | -5.8 | 18.9
O=C(COC(=O)CCCN1C(=O)c2ccccc2C1=O)Nc1ncc(Cl)cc1Cl | 48.5 | 6.6 | 4.7 | 69.2*[fluorescence artefact?] | -0.9 | 58.3*[fluorescence artefact?]
OCCCSCCO | nt | -0.4 | nt | nt | nt | nt
CCC(Sc1nc2cc3c(cc2c(=O)n1Cc1ccco1)OCO3)C(=O)Nc1ccccc1OC (centres undefined) | 144.0 | 4.5 | -5.5 | 87.7*[fluorescence artefact?] | -5.8 | 31.8
CC(C)(C)NC(=O)C(c1c[nH]c2ccccc12)N(C(=O)Cn1nnc(-c2ccc(Cl)cc2)n1)c1ccccc1F (centres undefined) | nt | nt | nt | nt | -1.3 | nt
COc1ccccc1OCc1nnc(SCC(=O)c2cc(Cl)ccc2OC)o1 | 321.9*[fluorescence artefact?] | 3.3 | -3.0 | 0.7 | -1.4 | -3.1
COc1ccc(C(=S)N2CCCCCC2)cc1 | 108.5 | 6.6 | -2.0 | -1.0 | -2.1 | -1.7
O=C(Cn1nc(-c2ccccc2)c2ccccc2c1=O)Nc1ccc2c(c1)nc1n2CCOC1 | 208.9*[fluorescence artefact?] | -10.3 | 3.0 | 22.1 | -1.8 | 47.3
O=C(NCc1ccco1)c1cccn2c(=O)c3cc4ccccc4cc3nc12 | 137.8 | 4.9 | 9.2 | 61.4*[fluorescence artefact?] | -2.3 | 48.4
O=C(c1cc2ccccc2oc1=O)N(Cc1cccs1)Cc1cccs1 | 113.4 | 1.3 | -1.5 | -4.0 | -1.9 | -2.5
CC(C)CNc1nc2ncnc(N)c2[nH]1 | nt | 15.9 | nt | nt | nt | nt
COc1ccc(NC(=O)c2ocnc2C)cc1OC | 111.2 | 2.6 | 8.5 | -5.2 | -1.8 | -5.9
CSc1nc2c(c(=O)[nH]1)C(c1cccs1)C1=C(CCCC1=O)N2 (centres undefined) | 73.6 | 0.1 | 4.3 | 44.0 | -1.4 | 56.2*
COc1ccc(N2CCN(c3nc(Cl)nc(N4CCOCC4)n3)CC2)cc1 | 112.8 | -10.9 | -7.5 | -1.8 | 8.8* | -10.4
Cc1ccc(NC(=O)CSc2nc3c(c(=O)[nH]2)CCC3)cc1C | 90.5 | 14.7 | 4.5 | -42.0 | -3.1 | -18.7
N#Cc1ccccc1S(=O)(=O)N1CCN(c2ccc(S(=O)(=O)N3CCOCC3)cn2)CC1 | 98.8 | 4.2 | 10.5 | 6.6 | -3.2 | -4.3
S=c1[nH]nc(-c2ccc3ccccc3n2)n1Cc1ccccc1 | nt | nt | nt | nt | -2.4 | nt
O=C(Cn1nnc(-c2ccccc2NC(=O)c2ccco2)n1)Nc1ccccc1 | 286.3*[fluorescence artefact?] | 15.8 | -27.8 | 59.7*[fluorescence artefact?] | -3.1 | 42.6
Cc1ccc(C(=O)CNc2nc3c(c(=O)[nH]c(=O)n3C)n2Cc2ccccc2)cc1 | 108.4 | 5.2 | -2.2 | 1.6 | 1.4 | 0.8
O=c1[nH]c2ccc(Cl)cc2c(-c2ccccc2)c1N1CCOCC1 | 357.2*[fluorescence artefact?] | 3.1 | 37.3 | 18.1 | -3.5 | 22.9
O=C(CC1C(=O)N(c2ccccc2)C(=S)N1c1ccccc1)c1ccc(Br)cc1 (centres undefined) | nt | nt | nt | nt | 4.7* | nt
Cc1sc2ncnc(Sc3nnnn3-c3ccccc3)c2c1C | 202.3*[fluorescence artefact?] | -5.1 | 0.4 | 18.1 | -5.3 | 9.4
Cc1ccc2nc(N3CCN(Cc4nnnn4Cc4ccccc4)CC3)c(C#N)cc2c1 | 372.4*[fluorescence artefact?] | -4.0 | 7.0 | 38.5 | 0.0 | 30.1
CC(C)(C)CC(C)(C)c1cc(O)c(O)c(CN2CCCCC2)c1 | nt | 92.5* | nt | nt | nt | nt
Cc1nn(-c2ccccc2)c(C)c1/C=C/C(=O)OCC(=O)Nc1ncc(C(F)(F)F)cc1Cl | nt | nt | nt | nt | 0.7 | nt
SMILES | ERa SRC1 pot | Smad3 inh | MRP reversal | ERa SRC1 inh | MRP1 act | ERb SRC1 inh
COC(=O)C1=C(C)NC(C)=C(C(=O)OC)C1c1ccc(OC(=O)c2oc3ccccc3c2C)c(OC)c1 | nt | nt | nt | nt | 1.6 | nt
CC(C)(C)c1ccc(-c2nnc3sc(-c4ccccn4)nn23)cc1 | 262.3* | 8.3 | -13.5 | 23.2 | -0.1 | 31.1
CC(C)(C)c1ccc(OC(=O)Nc2ccc(O)c(C(=O)O)c2)cc1 | nt | 65.3* | nt | nt | nt | nt
C=CCn1c(CNc2ccccc2)nnc1SCC(=O)N/N=C/c1ccccc1O | nt | nt | nt | nt | 5.3* | nt
Cc1cc(S(=O)(=O)N(C)CCc2ccccc2)ccc1-n1cnnn1 | 124.2 | 6.8 | 10.5 | 4.9 | -1.7 | 0.6
CCn1c(SCc2ccc(Cl)cc2)nc2nc3c(cc2c1=O)CCCC3 | nt | nt | nt | nt | 5.4* | nt
CCn1nc(C)c(NC(=O)CSc2nnc(-c3ccco3)n2C)c1C | 118.6 | 3.9 | 2.2 | 5.6 | -0.9 | 2.1
COc1ccc(-c2nc3oc4cc(OC)ccc4c(=O)c3c(=O)n2Cc2ccco2)cc1 | 86.3 | 15.9 | -2.5 | 42.3 | -3.2 | 23.1
CC(C)OC(=O)CCCNc1ccc([N+](=O)[O-])cc1[N+](=O)[O-] | nt | nt | nt | nt | 1.2 | nt
Cc1ccc(S(=O)(=O)C2(C(=O)N3CCCCCC3)CC2)cc1 | 107.5 | -5.2 | 7.6 | -17.0 | -1.0 | 80.4*[fluorescence artefact?]
CCCCn1c(CN2CCN(c3cccc(Cl)c3)CC2)nc2c1c(=O)[nH]c(=O)n2C | 88.6 | 3.9 | -38.5 | -17.5 | -6.1 | -31.6
CCCOC(=O)c1cc(-c2ccc(/C=C3/C(=O)N(C)C(=O)C(C#N)=C3C)o2)ccc1Cl | 42.5 | -1.1 | -23.5 | 82.7*[fluorescence artefact?] | nt | 67.2*
Cc1ccc(N(C)S(=O)(=O)c2cccc(C(=O)Oc3ccc4c(C)cc(=O)oc4c3)c2)cc1 | nt | nt | nt | nt | 4.8* | nt
CCCn1c(C)nc2c(c1=O)c1nc3ccccc3nc1n2CCc1ccccc1 | 140.7 | 3.9 | 25.4 | 52.9* | nt | 32.8
COc1ccc(NC(C)=O)cc1NC(=O)CN1CCN(S(=O)(=O)c2ccc(C(C)C)cc2)CC1 | 248.9*[fluorescence artefact?] | -11.8 | -11.7 | -3.8 | -3.6 | 45.8
C[N+]1(CCC(=O)c2ccco2)CC2CCC(CC2)C1 (centres undefined) | nt | 22.4 | nt | nt | nt | nt
Cc1nnc(SCC(=O)NCc2ccco2)[nH]c1=O | 84.5 | 2.9 | -13.1 | -52.1 | -0.4 | 3.1
Brc1cccc(-c2nnc(-c3ccccc3)o2)c1 | 107.7 | -6.3 | 2.3 | 11.5 | -0.9 | 3.1
N#CC(C(=O)Nc1cccc(Cl)c1)=C1Nc2ccccc2N1 | 105.0 | -0.3 | -5.0 | -13.3 | -3.9 | -6.7
Nc1c(C(=O)NCc2ccccc2)nnn1Cc1ccccc1 | 110.7 | 0.5 | 5.6 | 0.6 | 0.2 | -4.7
CCN=C1SC(CC(=O)NC(C)C)C(=O)N1CC (centres undefined) | 853.2*[fluorescence artefact?] | -2.7 | -7.1 | 2.6 | 0.0 | -26.4
COCCCNC(=O)c1ccc2c(=O)n(Cc3ccc4c(c3)OCO4)c(=S)[nH]c2c1 | 120.9 | 6.5 | -8.6 | 57.6* | -3.6 | 47.1
CN=C(N)/N=C(\N)Nc1cc2ccccc2c2ccccc12 | nt | 11.3 | nt | nt | nt | nt
COc1ccc(CN(Cc2cc3ccc(C)cc3[nH]c2=O)Cc2nnnn2C2CCCC2)cc1 | 100.6 | -3.6 | -34.4 | 6.7 | -6.3 | -5.7
O=C(N/N=C/c1ccc2c(c1)CCC2)c1ccccc1O | nt | -7.5 | nt | nt | nt | nt
COc1ccc(Cl)c(Cn2c(NCc3ccco3)nc3c2c(=O)n(C)c(=O)n3C)c1 | 52.4 | 0.0 | -2.2 | 80.8*[fluorescence artefact?] | -4.1 | 53.5*[fluorescence artefact?]
O=c1oc2ccccc2cc1-c1nnc(-c2cccc(Br)c2)o1 | 72.0 | -16.6 | 28.6 | 75.9*[fluorescence artefact?] | nt | 35.0
CC(C)(C)NS(=O)(=O)c1cc(C(=O)Nc2sccc2C#N)ccc1Cl | nt | nt | nt | nt | -3.1 | nt
Cc1nc2cccc([N+](=O)[O-])c2n1CCCN(C)C | nt | -6.5 | nt | nt | nt | nt
COc1ccc(C(=O)c2ccc(N3CCN(C(=O)c4ccc(F)cc4)CC3)c(F)c2)cc1Br | 291.9*[fluorescence artefact?] | 10.6 | -8.2 | 24.1 | -1.3 | 22.5
